The target of test [1] is T1, Serine/threonine-protein kinase D2 (Homo sapiens) (UniProt Q9BZL6).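 Further: mean value of PRKD2 inhibition, from the GSK PKIS screening panel.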
T1 sequence (whole entry): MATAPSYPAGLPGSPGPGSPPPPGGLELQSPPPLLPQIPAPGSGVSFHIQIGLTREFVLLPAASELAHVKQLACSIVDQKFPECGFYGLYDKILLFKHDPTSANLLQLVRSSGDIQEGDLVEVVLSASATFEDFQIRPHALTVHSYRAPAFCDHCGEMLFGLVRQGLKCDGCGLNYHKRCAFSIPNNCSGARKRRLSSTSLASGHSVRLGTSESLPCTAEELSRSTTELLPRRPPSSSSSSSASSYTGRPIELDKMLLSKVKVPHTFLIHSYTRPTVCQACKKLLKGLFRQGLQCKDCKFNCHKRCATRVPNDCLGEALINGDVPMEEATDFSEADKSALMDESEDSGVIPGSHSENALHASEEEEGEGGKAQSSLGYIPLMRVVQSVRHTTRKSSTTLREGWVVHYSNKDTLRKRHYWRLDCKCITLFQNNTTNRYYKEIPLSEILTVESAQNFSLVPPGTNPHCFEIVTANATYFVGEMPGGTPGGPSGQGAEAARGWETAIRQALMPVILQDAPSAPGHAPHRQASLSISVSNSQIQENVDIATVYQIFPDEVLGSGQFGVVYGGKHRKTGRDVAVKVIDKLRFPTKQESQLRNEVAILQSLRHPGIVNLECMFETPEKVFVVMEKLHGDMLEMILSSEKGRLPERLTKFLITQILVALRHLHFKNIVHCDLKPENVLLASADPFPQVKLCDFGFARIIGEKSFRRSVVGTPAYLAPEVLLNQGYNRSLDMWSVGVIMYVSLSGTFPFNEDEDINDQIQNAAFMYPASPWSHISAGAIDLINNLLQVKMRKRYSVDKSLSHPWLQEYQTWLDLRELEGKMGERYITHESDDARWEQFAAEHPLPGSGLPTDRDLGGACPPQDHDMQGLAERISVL
The following applies: at 1 µM.

Test [2] addresses T2, Serine/threonine-protein kinase D3 (Homo sapiens) (UniProt O94806).
T2 sequence (whole entry): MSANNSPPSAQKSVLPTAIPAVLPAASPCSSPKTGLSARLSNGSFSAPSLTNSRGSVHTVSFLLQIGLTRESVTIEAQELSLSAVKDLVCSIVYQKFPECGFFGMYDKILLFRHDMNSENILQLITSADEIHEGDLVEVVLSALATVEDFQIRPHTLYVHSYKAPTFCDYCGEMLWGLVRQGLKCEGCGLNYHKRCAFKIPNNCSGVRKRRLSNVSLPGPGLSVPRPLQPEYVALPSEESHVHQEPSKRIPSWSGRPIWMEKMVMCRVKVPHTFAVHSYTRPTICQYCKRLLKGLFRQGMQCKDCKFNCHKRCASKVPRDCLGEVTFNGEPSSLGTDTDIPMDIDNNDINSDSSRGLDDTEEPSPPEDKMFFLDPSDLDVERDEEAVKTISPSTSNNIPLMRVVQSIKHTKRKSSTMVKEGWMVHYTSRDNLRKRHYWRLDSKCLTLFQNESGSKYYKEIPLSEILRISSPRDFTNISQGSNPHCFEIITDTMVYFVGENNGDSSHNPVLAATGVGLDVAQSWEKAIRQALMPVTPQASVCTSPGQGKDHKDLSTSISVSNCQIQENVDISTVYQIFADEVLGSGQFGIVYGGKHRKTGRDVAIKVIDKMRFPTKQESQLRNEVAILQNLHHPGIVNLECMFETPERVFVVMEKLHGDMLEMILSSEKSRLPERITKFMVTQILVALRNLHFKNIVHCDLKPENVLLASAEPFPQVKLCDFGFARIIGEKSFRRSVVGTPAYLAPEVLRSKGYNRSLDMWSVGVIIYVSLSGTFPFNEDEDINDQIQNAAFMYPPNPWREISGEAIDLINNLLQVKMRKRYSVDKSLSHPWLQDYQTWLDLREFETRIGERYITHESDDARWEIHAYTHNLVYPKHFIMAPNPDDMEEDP
The following applies: at 0.1 µM.

In test [3] the target is T2, Serine/threonine-protein kinase D3 (Homo sapiens). The following applies: at 1 µM.
For test [4], the target named is T3, cGMP-dependent protein kinase 1 (Homo sapiens) (UniProt Q13976).
T3 sequence (whole entry): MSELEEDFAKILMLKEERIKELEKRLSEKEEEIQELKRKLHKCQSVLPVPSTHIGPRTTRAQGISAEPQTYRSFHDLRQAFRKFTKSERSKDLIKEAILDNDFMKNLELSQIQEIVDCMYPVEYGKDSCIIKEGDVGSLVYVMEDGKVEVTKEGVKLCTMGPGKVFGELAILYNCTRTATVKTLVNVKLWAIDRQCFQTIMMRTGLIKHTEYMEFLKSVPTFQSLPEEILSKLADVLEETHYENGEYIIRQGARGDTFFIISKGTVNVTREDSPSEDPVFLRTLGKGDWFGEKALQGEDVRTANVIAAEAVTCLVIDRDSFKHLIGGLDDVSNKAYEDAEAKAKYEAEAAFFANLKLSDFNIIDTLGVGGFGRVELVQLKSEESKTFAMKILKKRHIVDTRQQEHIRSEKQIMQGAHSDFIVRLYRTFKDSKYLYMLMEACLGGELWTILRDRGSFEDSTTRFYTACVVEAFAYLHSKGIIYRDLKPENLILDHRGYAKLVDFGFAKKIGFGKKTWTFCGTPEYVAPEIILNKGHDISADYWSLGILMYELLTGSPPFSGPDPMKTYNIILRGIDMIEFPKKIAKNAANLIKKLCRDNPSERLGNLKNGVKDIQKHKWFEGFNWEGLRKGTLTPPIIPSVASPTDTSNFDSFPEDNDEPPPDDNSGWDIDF
Particulars: at 0.1 µM.

Test [5] deals with T3, cGMP-dependent protein kinase 1 (Homo sapiens). Particulars: at 1 µM.
The target in test [6] is T4, cGMP-dependent protein kinase 2 (Homo sapiens) (UniProt Q13237).
T4 sequence (whole entry): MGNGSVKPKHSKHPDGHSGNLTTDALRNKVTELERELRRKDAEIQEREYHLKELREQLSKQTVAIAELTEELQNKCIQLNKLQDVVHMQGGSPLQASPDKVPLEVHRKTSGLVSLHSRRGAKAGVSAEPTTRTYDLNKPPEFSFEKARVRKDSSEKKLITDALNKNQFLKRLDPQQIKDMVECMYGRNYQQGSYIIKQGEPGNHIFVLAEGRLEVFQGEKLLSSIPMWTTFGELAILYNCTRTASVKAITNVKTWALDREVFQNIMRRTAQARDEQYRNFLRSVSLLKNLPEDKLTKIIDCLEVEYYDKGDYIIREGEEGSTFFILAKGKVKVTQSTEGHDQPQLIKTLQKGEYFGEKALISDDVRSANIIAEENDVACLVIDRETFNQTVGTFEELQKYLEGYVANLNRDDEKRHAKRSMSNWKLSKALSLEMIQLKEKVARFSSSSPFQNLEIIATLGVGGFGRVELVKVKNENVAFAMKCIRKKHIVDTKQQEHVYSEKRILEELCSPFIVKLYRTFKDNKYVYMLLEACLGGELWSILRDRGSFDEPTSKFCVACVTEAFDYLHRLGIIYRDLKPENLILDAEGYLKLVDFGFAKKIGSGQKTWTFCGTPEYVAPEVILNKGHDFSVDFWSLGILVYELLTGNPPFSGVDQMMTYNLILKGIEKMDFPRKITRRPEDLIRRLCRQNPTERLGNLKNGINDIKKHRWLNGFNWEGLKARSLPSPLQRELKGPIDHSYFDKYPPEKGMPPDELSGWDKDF
The following applies: at 0.1 µM.

Test [7] deals with T4, cGMP-dependent protein kinase 2 (Homo sapiens). Particulars: at 1 µM.
Test [8] has as its target T5, cAMP-dependent protein kinase catalytic subunit PRKX (Homo sapiens) (UniProt P51817).
T5 sequence (whole entry): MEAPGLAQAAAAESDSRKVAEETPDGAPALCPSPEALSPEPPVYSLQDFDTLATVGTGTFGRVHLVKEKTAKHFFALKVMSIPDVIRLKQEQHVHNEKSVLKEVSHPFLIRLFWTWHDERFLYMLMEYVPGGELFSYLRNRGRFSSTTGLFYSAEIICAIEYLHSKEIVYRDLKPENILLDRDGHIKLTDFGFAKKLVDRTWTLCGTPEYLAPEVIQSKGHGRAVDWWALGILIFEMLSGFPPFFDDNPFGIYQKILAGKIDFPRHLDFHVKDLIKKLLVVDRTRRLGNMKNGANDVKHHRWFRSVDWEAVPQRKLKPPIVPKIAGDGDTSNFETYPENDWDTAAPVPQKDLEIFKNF
The following applies: at 0.1 µM.

For test [9], the target named is T5, cAMP-dependent protein kinase catalytic subunit PRKX (Homo sapiens). The following applies: at 1 µM.
The target of test [10] is Rho-associated protein kinase 1 (Homo sapiens) (UniProt Q13464). The following applies: at 0.1 µM.
Test [11] has the same target. The following applies: at 1 µM.
Test [12] deals with Rho-associated protein kinase 2 (Homo sapiens) (UniProt O75116). The following applies: at 0.1 µM.
For test [13] the target is unchanged. Particulars: at 1 µM.
In test [14] the target is Ribosomal protein S6 kinase alpha-1 (Homo sapiens) (UniProt Q15418). The following applies: at 0.1 µM.
The target is the same in test [15]. Particulars: at 1 µM.
Test [16] concerns the target Ribosomal protein S6 kinase alpha-3 (Homo sapiens) (UniProt P51812). The following applies: at 0.1 µM.
Test [17] shares this target. The following applies: at 1 µM.
In test [18] the target is Ribosomal protein S6 kinase alpha-2 (Homo sapiens) (UniProt Q15349). The following applies: at 0.1 µM.
The target is the same in test [19]. The following applies: at 1 µM.
The target in test [20] is Ribosomal protein S6 kinase alpha-6 (Homo sapiens) (UniProt Q9UK32). The following applies: at 0.1 µM.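 Further: reported value is the mean inhibition of RSK4, from the GSK PKIS kinase inhibitor screen.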

Structures are written as SMILES.

Sequence of Rho-associated protein kinase 1 (Homo sapiens) (Q13464 2-1354 limits assumed): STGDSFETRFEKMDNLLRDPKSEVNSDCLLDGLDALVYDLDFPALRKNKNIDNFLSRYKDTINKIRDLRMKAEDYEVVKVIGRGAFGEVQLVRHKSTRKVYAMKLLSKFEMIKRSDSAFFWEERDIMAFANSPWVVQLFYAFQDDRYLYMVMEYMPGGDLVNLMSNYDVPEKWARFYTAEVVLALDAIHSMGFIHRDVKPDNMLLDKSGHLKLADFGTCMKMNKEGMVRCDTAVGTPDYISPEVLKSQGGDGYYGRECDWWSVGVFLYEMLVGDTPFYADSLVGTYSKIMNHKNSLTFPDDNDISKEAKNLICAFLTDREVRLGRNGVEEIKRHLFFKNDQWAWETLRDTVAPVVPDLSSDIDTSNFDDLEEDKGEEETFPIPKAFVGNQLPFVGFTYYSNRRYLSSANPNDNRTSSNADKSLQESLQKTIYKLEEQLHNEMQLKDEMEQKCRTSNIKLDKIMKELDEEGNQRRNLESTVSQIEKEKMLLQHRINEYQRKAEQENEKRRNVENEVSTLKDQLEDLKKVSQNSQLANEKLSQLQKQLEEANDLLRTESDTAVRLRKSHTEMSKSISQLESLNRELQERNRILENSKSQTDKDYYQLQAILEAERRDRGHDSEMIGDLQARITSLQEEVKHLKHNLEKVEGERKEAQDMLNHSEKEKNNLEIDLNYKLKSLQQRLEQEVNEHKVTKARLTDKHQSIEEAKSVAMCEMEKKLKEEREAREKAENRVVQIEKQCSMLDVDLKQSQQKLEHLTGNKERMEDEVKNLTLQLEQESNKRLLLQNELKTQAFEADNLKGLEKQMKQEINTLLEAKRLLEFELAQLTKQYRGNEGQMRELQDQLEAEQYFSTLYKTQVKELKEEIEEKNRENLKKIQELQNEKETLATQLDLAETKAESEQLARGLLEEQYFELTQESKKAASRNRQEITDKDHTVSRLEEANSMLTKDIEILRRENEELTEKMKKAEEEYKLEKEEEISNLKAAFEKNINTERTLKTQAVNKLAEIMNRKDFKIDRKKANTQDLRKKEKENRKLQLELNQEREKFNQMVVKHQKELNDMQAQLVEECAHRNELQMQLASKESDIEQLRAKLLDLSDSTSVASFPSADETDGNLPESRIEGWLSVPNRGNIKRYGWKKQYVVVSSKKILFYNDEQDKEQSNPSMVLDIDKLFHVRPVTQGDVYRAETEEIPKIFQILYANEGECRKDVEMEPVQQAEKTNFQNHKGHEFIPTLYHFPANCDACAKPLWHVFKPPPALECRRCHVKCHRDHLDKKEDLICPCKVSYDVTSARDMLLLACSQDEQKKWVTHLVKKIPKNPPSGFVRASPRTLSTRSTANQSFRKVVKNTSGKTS
Sequence of Ribosomal protein S6 kinase alpha-6 (Homo sapiens) (Q9UK32 whole entry): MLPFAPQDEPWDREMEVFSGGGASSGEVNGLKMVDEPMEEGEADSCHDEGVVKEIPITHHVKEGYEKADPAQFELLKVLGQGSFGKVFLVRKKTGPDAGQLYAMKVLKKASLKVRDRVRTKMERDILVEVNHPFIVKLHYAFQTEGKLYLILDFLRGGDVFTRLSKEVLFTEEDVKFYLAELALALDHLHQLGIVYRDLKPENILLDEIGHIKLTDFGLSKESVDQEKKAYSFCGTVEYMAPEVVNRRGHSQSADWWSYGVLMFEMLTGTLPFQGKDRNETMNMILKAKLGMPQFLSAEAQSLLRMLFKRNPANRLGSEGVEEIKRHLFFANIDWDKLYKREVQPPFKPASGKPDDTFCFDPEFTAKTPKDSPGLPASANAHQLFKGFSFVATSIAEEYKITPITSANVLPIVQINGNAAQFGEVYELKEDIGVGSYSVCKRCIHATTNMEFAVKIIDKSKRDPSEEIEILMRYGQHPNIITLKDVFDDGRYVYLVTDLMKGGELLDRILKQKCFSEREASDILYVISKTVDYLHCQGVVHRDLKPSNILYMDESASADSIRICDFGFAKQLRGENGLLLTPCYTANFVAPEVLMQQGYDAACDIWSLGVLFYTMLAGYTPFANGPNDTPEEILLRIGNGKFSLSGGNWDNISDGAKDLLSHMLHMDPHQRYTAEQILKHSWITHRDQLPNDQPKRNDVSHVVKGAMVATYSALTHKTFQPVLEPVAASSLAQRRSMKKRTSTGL
Sequence of Ribosomal protein S6 kinase alpha-1 (Homo sapiens) (Q15418 whole entry): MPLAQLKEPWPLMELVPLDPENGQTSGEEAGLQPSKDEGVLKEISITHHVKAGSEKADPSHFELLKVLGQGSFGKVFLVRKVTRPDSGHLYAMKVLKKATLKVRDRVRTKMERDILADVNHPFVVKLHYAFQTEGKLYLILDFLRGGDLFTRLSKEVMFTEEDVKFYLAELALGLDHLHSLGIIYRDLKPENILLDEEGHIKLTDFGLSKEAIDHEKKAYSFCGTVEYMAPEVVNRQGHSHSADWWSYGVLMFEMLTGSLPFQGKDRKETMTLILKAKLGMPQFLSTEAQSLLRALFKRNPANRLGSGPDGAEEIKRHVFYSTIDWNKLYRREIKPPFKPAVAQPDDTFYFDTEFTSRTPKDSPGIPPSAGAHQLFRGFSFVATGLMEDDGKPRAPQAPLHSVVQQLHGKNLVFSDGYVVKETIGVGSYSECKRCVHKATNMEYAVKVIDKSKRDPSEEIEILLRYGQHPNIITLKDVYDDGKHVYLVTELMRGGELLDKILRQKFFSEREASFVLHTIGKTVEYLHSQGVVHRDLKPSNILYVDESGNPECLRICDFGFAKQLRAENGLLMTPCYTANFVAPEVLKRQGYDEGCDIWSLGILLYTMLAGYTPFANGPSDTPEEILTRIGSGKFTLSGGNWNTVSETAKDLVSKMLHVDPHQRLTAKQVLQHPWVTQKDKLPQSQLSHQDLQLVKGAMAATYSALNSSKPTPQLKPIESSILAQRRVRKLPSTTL
Sequence of Ribosomal protein S6 kinase alpha-2 (Homo sapiens) (Q15349 whole entry): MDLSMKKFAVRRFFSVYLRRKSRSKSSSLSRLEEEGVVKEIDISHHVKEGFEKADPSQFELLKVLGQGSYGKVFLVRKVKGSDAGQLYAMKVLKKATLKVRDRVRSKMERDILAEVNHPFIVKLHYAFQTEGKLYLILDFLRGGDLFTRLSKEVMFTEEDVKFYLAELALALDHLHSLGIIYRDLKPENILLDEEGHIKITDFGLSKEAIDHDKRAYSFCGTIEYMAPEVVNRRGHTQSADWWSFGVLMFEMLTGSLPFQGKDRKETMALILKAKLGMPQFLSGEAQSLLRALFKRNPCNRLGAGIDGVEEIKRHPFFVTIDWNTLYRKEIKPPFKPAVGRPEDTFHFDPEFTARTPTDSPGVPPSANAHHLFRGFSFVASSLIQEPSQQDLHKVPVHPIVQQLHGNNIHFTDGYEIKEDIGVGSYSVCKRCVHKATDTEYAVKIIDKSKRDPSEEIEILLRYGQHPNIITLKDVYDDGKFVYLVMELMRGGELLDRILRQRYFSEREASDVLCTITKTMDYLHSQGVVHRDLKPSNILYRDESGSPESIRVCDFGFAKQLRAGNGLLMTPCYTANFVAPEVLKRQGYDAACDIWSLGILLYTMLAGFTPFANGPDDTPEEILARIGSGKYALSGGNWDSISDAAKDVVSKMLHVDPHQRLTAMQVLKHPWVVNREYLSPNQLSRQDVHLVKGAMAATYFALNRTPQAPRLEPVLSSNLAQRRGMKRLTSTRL
Sequence of Rho-associated protein kinase 2 (Homo sapiens) (O75116 whole entry, looked up): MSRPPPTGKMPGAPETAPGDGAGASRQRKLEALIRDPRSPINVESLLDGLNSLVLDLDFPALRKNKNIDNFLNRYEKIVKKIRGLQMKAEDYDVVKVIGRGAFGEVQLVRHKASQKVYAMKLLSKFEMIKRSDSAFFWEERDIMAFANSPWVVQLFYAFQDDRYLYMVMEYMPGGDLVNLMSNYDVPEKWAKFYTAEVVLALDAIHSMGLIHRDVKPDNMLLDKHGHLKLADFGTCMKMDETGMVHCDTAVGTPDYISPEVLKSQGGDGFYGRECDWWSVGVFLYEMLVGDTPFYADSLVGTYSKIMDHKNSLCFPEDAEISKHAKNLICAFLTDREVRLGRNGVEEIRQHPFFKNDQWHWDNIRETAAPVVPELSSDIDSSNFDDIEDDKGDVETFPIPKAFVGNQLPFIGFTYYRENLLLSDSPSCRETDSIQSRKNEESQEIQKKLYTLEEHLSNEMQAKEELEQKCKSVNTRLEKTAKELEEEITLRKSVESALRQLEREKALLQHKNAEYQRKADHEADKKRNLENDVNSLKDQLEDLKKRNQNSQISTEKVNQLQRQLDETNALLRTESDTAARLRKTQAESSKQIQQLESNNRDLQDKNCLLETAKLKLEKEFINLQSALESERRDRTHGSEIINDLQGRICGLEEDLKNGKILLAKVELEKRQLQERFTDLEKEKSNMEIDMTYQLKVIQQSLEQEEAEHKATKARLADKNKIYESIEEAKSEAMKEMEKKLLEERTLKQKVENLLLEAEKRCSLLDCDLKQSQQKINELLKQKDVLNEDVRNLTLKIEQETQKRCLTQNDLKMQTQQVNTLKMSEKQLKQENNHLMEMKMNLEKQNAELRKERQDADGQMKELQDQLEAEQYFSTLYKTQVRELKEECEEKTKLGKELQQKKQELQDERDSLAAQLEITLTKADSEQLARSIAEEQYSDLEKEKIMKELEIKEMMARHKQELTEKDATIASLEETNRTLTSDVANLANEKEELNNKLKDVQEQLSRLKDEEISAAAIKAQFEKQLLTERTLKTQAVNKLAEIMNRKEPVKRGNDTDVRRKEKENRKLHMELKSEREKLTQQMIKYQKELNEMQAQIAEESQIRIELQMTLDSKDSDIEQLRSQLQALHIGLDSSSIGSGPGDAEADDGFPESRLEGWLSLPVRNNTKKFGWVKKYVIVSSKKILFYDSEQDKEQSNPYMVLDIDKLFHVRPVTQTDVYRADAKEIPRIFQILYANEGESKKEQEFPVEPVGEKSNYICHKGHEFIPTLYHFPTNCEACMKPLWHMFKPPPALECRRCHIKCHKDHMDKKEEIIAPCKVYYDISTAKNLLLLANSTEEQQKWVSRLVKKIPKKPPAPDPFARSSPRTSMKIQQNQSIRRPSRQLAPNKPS

Take `CCOc1nccc2c1nc(-c1nonc1N)n2CC`: the inhibition in test [1] turned out to be 1.39%; in test [2] it was 3.3%; in test [3] it was 2.21%; in [4], 4.09%; in test [5], 5.91%; in [6] it was 8.5%. The inhibition in test [7] is 43.1%; in test [8], 3.1%; in test [9], 2.76%; in test [10], 2.91%; in test [11], 10.8%; in test [12] it was 4.9%. The inhibition in test [13] was 23.1%; in test [14] it was 5.34%; in test [15], 30%; in test [16], 3.74%; in [17], 17.1%; in test [18], 5.7%. The results for the inhibition in test [19] and in [20] were 27.9% and 1.8%, respectively.
Consider `CN(c1ccc(NC(=O)Nc2ccc(OC(F)(F)F)cc2)cc1)c1ccnc(Nc2cccc(S(N)(=O)=O)c2)n1`, for which the inhibition in [1] is 3.78%; in [2], 3.1%; in test [3], 3.42%; in [4], -0.15%; in [5], 0.56%; in test [6] it was 0.76%. The inhibition in test [7] was -0.82%; in test [8] it was 0.6%; in [9], 0%; in test [10], -0.35%; in test [11], 1.61%; in test [12] it was -0.23%. Moreover, the inhibition in test [13] was 3.48%; in test [14] it was 0.06%; in test [15] it was 0.25%; in test [16], -0.29%; in [17], -0.29%; in [18], 1.62%. Also, the results for the inhibition in test [19] and in test [20] were 2.2% and -0.26%, respectively.
Regarding `COC(=O)Nc1nc2cc(Oc3ccc(NC(=O)Nc4cccc(Br)c4)cc3)ccc2[nH]1`, the inhibition turned out to be 4.58% in [1]; 2.07% in test [2]; 3.88% in test [3]; 1.83% in test [4]; 2.02% in test [5]; 0.8% in [6]. Moreover, the inhibition in test [7] came to 2.14%; in test [8], 1.95%; in test [9] it was 1.14%; in [10] it was 2.54%; in [11], 7.16%; in test [12] it was 3.44%. Also, the inhibition in test [13] worked out at 6.83%; in test [14], 1.44%; in [15], 1.53%; in [16] it was 1.69%; in test [17], 0.56%; in [18] it was 1.65%. Besides, the inhibition is 2.4% in test [19] and 1.97% in test [20].

Values taken from ChEMBL document CHEMBL1961873, “Compounds: GSK PKIS; Assays: Nanosyn kinase panel” (2012).
